Results on 4 compounds are retold here after the supplement of paper PMC9694430.

Assay in all cases: thermal shift delta Tm vs DMSO control; higher = stronger stabilization (binding)
Holding throughout (conditions): 12.5 µM; protein concentration 2 µM

One assay has as its system LOC_OS01G01410-cb001. Put shortly:
(§1)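 Purified, E. coli-expressed rice kinase domain constructs were tested by differential scanning fluorimetry in 96-well plates: 19.5 μl of 2 μM kinase in 100 mM potassium phosphate pH 7.5, 150 mM NaCl, 10% glycerol, 5 × SYPRO Orange, plus compound in DMSO. Fluorescence was read from 25°C to 95°C at 0.05°C/s. Melting temperatures came from Boltzmann fits, and the shift is the triplicate mean relative to protein with DMSO alone.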

The subject of another assay is LOC_OS01G02750-cb003. In short, it runs like this: as §1
For a further assay, the system named is LOC_OS01G10900-cb004. Put shortly:
as §1

The subject of a further assay is LOC_OS01G13800-cb001. Put shortly:
as §1

For the next assay, the system named is LOC_OS01G14860-cb001. Put shortly:
as §1

A further assay concerns LOC_OS01G21960-cb002. Put shortly:
as §1

The next assay concerns LOC_OS01G39600-cb002. In short, it runs like this: as §1
The next assay concerns LOC_OS01G48390-cb002. Put shortly: as §1
The next assay deals with LOC_OS01G51400-cb002. Put shortly: as §1
The next assay has as its system T1, LOC_OS01G52050-cb004.
T1 sequence (whole entry): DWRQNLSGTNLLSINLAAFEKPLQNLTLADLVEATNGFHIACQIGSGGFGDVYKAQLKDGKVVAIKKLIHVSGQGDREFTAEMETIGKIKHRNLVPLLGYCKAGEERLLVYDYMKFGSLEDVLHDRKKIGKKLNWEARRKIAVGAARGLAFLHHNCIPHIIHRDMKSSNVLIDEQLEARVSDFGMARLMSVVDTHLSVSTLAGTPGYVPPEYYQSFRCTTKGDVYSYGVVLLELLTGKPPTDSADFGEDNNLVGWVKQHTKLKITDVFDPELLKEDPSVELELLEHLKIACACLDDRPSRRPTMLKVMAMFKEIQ
Put shortly:
as §1

The subject of the next assay is LOC_OS01G57100-cb003. In short, it runs like this:
as §1

The test system of a further assay is LOC_OS01G60330-cb001. Put shortly: as §1
The next assay concerns LOC_OS01G60700-cb002. Put shortly:
as §1

The next assay relates to LOC_OS01G63280-cb003. In short, it runs like this:
as §1

A further assay has as its system LOC_OS01G67340-cb003. Put shortly:
as §1

The subject of the next assay is LOC_OS01G70970-cb002. In short, it runs like this:
as §1

A further assay deals with LOC_OS02G07810-cb001. In short, it runs like this: as §1
Another assay relates to LOC_OS02G08530-cb003. Put shortly:
as §1

The subject of the next assay is LOC_OS02G14120-cb001. In short, it runs like this:
as §1

In another assay the test system is LOC_OS02G17970-cb001. In short, it runs like this:
as §1

`CC(C)c1cnn2c(NCc3ccccc3-n3cccn3)nc(OC3CCCNC3)nc12` (stereo not given): the “thermal shift delta Tm” value in the assay on LOC_OS01G01410-cb001 was 0 °C; in the assay on LOC_OS01G02750-cb003 it was 1.24 °C; with LOC_OS01G10900-cb004, 0.29 °C; with LOC_OS01G13800-cb001, 0.99 °C; in the assay with LOC_OS01G14860-cb001, 0.39 °C; with LOC_OS01G21960-cb002, 1.47 °C. Moreover, the “thermal shift delta Tm” value is -0.1 °C in the assay with LOC_OS01G39600-cb002; 0.28 °C with LOC_OS01G48390-cb002; 0.35 °C in the assay with LOC_OS01G51400-cb002; 0.43 °C with LOC_OS01G52050-cb004; 0.42 °C with LOC_OS01G57100-cb003; 1.35 °C with LOC_OS01G60330-cb001. Further, the “thermal shift delta Tm” value was found to be 1.26 °C in the assay with LOC_OS01G60700-cb002; 0.47 °C with LOC_OS01G63280-cb003; 0.65 °C in the assay on LOC_OS01G67340-cb003; 0.27 °C in the assay on LOC_OS01G70970-cb002; 0.85 °C with LOC_OS02G07810-cb001; 0.74 °C in the assay on LOC_OS02G08530-cb003. Further, the “thermal shift delta Tm” value in the assay on LOC_OS02G14120-cb001 is -0.11 °C; in the assay on LOC_OS02G17970-cb001, 2.44 °C.

As to `CC[C@@H](N)CNc1ccnc(-c2cc(-c3cnn(C)c3)ccc2O)n1`, the “thermal shift delta Tm” value in the assay on LOC_OS01G01410-cb001 is 0.15 °C; in the assay on LOC_OS01G02750-cb003, 2.58 °C; in the assay on LOC_OS01G10900-cb004, 0.85 °C; with LOC_OS01G13800-cb001, -0.28 °C; in the assay with LOC_OS01G14860-cb001, 2.58 °C; with LOC_OS01G21960-cb002 it was 2.15 °C. Further, the “thermal shift delta Tm” value in the assay with LOC_OS01G39600-cb002 was -0.05 °C; in the assay with LOC_OS01G48390-cb002, 1.98 °C; in the assay with LOC_OS01G51400-cb002 it was 0.28 °C; in the assay on LOC_OS01G52050-cb004 it was 1.98 °C; in the assay with LOC_OS01G57100-cb003, 0.71 °C; in the assay on LOC_OS01G60330-cb001 it was 0.32 °C. Further, the “thermal shift delta Tm” value is -0.42 °C in the assay on LOC_OS01G60700-cb002; 0.05 °C with LOC_OS01G63280-cb003; 1.83 °C with LOC_OS01G67340-cb003; 0.65 °C with LOC_OS01G70970-cb002; -0.8 °C in the assay with LOC_OS02G07810-cb001; 2.73 °C in the assay on LOC_OS02G08530-cb003. The “thermal shift delta Tm” value with LOC_OS02G14120-cb001 stood at 4.11 °C; with LOC_OS02G17970-cb001, 0.54 °C.

For `Cc1c(CN2CCN(C(=O)[C@H](C)O)CC2)sc2c(N3CCOCC3)nc(-c3cnc(N)nc3)nc12` [Apitolisib (GDC-0980, RG7422)], the “thermal shift delta Tm” value with LOC_OS01G01410-cb001 was 0.32 °C; in the assay on LOC_OS01G02750-cb003, 0.18 °C; with LOC_OS01G10900-cb004, 0.13 °C; with LOC_OS01G13800-cb001, 0.56 °C; with LOC_OS01G14860-cb001, 0.1 °C; in the assay on LOC_OS01G21960-cb002 it was 0.49 °C. In addition, the “thermal shift delta Tm” value came out at 0.16 °C in the assay with LOC_OS01G39600-cb002; 0.64 °C with LOC_OS01G48390-cb002; 0.53 °C with LOC_OS01G51400-cb002; 0.42 °C in the assay on LOC_OS01G52050-cb004; 0.9 °C in the assay with LOC_OS01G57100-cb003; 0.98 °C in the assay with LOC_OS01G60330-cb001. Moreover, the “thermal shift delta Tm” value with LOC_OS01G60700-cb002 worked out at 0.46 °C; in the assay with LOC_OS01G63280-cb003, 0.4 °C; in the assay with LOC_OS01G67340-cb003, 0.25 °C; with LOC_OS01G70970-cb002 it was 0.37 °C; in the assay with LOC_OS02G07810-cb001, 1.43 °C; in the assay on LOC_OS02G08530-cb003, 1.01 °C. In addition, the “thermal shift delta Tm” value with LOC_OS02G14120-cb001 is 0.42 °C; with LOC_OS02G17970-cb001, 1.03 °C.

Turning to `Nc1ncnc2c1c(-c1cnc3[nH]ccc3c1)nn2C1CCCC1`, the “thermal shift delta Tm” value stood at 1.35 °C in the assay with LOC_OS01G01410-cb001; 1.16 °C in the assay on LOC_OS01G02750-cb003; 2.01 °C in the assay with LOC_OS01G10900-cb004; 0.12 °C with LOC_OS01G13800-cb001; 1.82 °C in the assay with LOC_OS01G14860-cb001; 1.28 °C in the assay with LOC_OS01G21960-cb002. Besides, the “thermal shift delta Tm” value turned out to be 0.43 °C with LOC_OS01G39600-cb002; 2.52 °C in the assay on LOC_OS01G48390-cb002; 0.19 °C with LOC_OS01G51400-cb002; 1.48 °C in the assay on LOC_OS01G52050-cb004; 1.79 °C in the assay with LOC_OS01G57100-cb003; 1.57 °C in the assay with LOC_OS01G60330-cb001. Moreover, the “thermal shift delta Tm” value in the assay with LOC_OS01G60700-cb002 is 1.17 °C; in the assay on LOC_OS01G63280-cb003, 4.61 °C; in the assay on LOC_OS01G67340-cb003, 1.58 °C; in the assay on LOC_OS01G70970-cb002, 0.76 °C; with LOC_OS02G07810-cb001, 1.3 °C; with LOC_OS02G08530-cb003, 2.67 °C. Besides, the “thermal shift delta Tm” value in the assay with LOC_OS02G14120-cb001 is 2.04 °C; with LOC_OS02G17970-cb001, 0.76 °C.
